Values without a mark were called inactive. The source made the active and inactive calls.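 The calls were made as follows, unless noted: active = compounds lowering colon cancer cell viability after pretreatment blocking the GSK3B kinase; inactive = the rest.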 Peptide text beside a SMILES is read from it.
Assay: growth inhibition of GSK3B-pretreated HCT116 cells – cell-based, CellTiter-Glo, 0.2 to 20 µM (AID 1117336)
Conditions: HCT116 viability after GSK3B inhibitor, at 20 µM, stronger effect = higher value
With `O=C(Nc1ccc([N+](=O)[O-])cc1Cl)c1cc(Cl)ccc1O` the viability decrease was 99.7% (active).
`CNC[C@H](O)c1cccc(O)c1` gave a viability decrease of -4.6%.
Work on `O=NN(CCCl)C(=O)NCCCl` yielded a viability decrease of -5.7%.
`COc1ccnc(CS(=O)c2nc3ccc(OC(F)F)cc3[nH]2)c1OC` (stereo unspecified) showed a viability decrease of 20.6%.
With `COc1ccc2cc3[n+](cc2c1OC)CCc1cc2c(cc1-3)OCO2` the viability decrease was 57.5% (active).
In the case of `CN(Cc1cc(Br)cc(Br)c1N)C1CCCCC1`, the viability decrease was 87.5% (active).
In the case of `O=C(NC(Cc1cc(=O)[nH]c2ccccc12)C(=O)O)c1ccc(Cl)cc1` (stereo unspecified), the viability decrease was -6.2%.
For `NC(=O)NO`, the viability decrease was 48.8%.
`Cc1ccc(S(=O)(=O)NC(=O)NN2CC3CCCC3C2)cc1` (stereo unspecified) gave a viability decrease of -5.85%.
Work on `OC[C@H]1O[C@@H](O[C@@H]2[C@@H](CO)O[C@](O)(CO)[C@H]2O)[C@H](O)[C@@H](O)[C@H]1O` yielded a viability decrease of -11.1%.
`NNc1nncc2ccccc12` showed a viability decrease of -10.3%.
In the case of `CCOC(=O)C(C)(C)Oc1ccc(Cl)cc1`, the viability decrease was -28.2%.
In the case of `CC(=O)Oc1ccccc1C(=O)O`, the viability decrease was -8.9%.
Work on `NC(=O)c1ncn([C@@H]2O[C@H](CO)[C@@H](O)[C@H]2O)n1` yielded a viability decrease of -32.4%.
For `CN(C)c1ccc(C(=C2C=CC(=[N+](C)C)C=C2)c2ccc(N(C)C)cc2)cc1`, the viability decrease was 104% (active).
Molecule `Cn1cnc2c1c(=O)[nH]c(=O)n2C` has a viability decrease of 5%.
Molecule `COc1ccc(CCN(C)CCCC(C#N)(c2ccc(OC)c(OC)c2)C(C)C)cc1OC` (stereo unspecified) has a viability decrease of -4.2%.
With `O=c1oc2c(O)c(O)cc3c(=O)oc4c(O)c(O)cc1c4c23` the viability decrease was 24.7%.
Molecule `CN(C)CCc1c[nH]c2ccc(CS(=O)(=O)N3CCCC3)cc12` has a viability decrease of -11%.
In the case of `COc1cc([C@H]2Oc3cc([C@H]4Oc5cc(O)cc(O)c5C(=O)[C@@H]4O)ccc3O[C@@H]2CO)ccc1O`, the viability decrease was -35.4%.
For `C/C=C(/C(=C/C)c1ccc(O)cc1)c1ccc(O)cc1`, the viability decrease was 101% (active).
Work on `O=C(O)c1cn(-c2ccc(F)cc2)c2cc(N3CCNCC3)c(F)cc2c1=O` yielded a viability decrease of 28.3%.
`CN1C(C(=O)Nc2ccccn2)=C(O)c2sccc2S1(=O)=O` showed a viability decrease of -17.8%.
For `COC(=O)Nc1nc2ccc(S(=O)c3ccccc3)cc2[nH]1` (stereo unspecified), the viability decrease was 93.5% (active).
In the case of `NCC1CCC(C(=O)O)CC1` (stereo unspecified), the viability decrease was -8.4%.
For `NC(CO)C(=O)NNCc1ccc(O)c(O)c1O` (stereo unspecified), the viability decrease was 55.6% (active).
With `Nc1nc(=S)c2[nH]cnc2[nH]1` the viability decrease was 47.4% (active).
Work on `O=c1c(-c2ccc(O)cc2)coc2cc(O)cc(O)c12` yielded a viability decrease of 36.1%.
In the case of `CC1(C)NC(=O)N(c2ccc([N+](=O)[O-])c(C(F)(F)F)c2)C1=O`, the viability decrease was -16.7%.
In the case of `C1CCC(C(CC2CCCCN2)C2CCCCC2)CC1` (stereo unspecified), the viability decrease was 101% (active).
With `N[C@@H](Cc1ccc(O)c(O)c1)C(=O)O` the viability decrease was 68.9% (active).
For `Cc1oncc1C(=O)Nc1ccc(C(F)(F)F)cc1`, the viability decrease was 40%.
In the case of `NS(=O)(=O)c1cc2c(cc1Cl)NC(C(Cl)Cl)NS2(=O)=O` (stereo unspecified), the viability decrease was 13.9%.
Work on `CCCOc1ccc2nc(NC(=O)OC)[nH]c2c1` yielded a viability decrease of 27%.
With `Cc1cc(C2CCCCC2)n(O)c(=O)c1` the viability decrease was 49.9% (active).
Molecule `COC(=O)[C@H](Cc1ccccc1)NC(=O)[C@@H](N)CC(=O)O` (H-Asp-Phe-OMe) has a viability decrease of -0.5%.
In the case of `CC1=CC(=O)c2ccccc2C1=O`, the viability decrease was 72.6% (active).
With `CCOC(=O)C1=C[C@]2(CC)CCCN3CCc4c(n1c1ccccc41)[C@@H]32` the viability decrease was 14.4%.

Assay: inhibition of endothelial tube formation, primary screen, imaging, VEGF stimulated, CD31 staining, tube area, NPC library (AID 1117340;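 active = compound that reduces growth-factor-driven endothelial tube area in a mixed cell culture, no cutoff stated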)
Conditions: VEGF-stimulated ADSC/ECFC co-culture, at 10 µM, stronger effect = higher value
For `O=C(Nc1ccc([N+](=O)[O-])cc1Cl)c1cc(Cl)ccc1O`, the tube area decrease was 103% (active).
`CNC[C@H](O)c1cccc(O)c1` gave a tube area decrease of -2.9%.
`O=NN(CCCl)C(=O)NCCCl` gave a tube area decrease of 23.1%.
`COc1ccnc(CS(=O)c2nc3ccc(OC(F)F)cc3[nH]2)c1OC` (stereo unspecified) showed a tube area decrease of -16.8%.
In the case of `COc1ccc2cc3[n+](cc2c1OC)CCc1cc2c(cc1-3)OCO2`, the tube area decrease was 57.3% (active).
With `CN(Cc1cc(Br)cc(Br)c1N)C1CCCCC1` the tube area decrease was 7.5%.
With `O=C(NC(Cc1cc(=O)[nH]c2ccccc12)C(=O)O)c1ccc(Cl)cc1` (stereo unspecified) the tube area decrease was 19.9%.
Molecule `NC(=O)NO` has a tube area decrease of 4.9%.
For `Cc1ccc(S(=O)(=O)NC(=O)NN2CC3CCCC3C2)cc1` (stereo unspecified), the tube area decrease was -26.1%.
For `OC[C@H]1O[C@@H](O[C@@H]2[C@@H](CO)O[C@](O)(CO)[C@H]2O)[C@H](O)[C@@H](O)[C@H]1O`, the tube area decrease was -2.5%.
`NNc1nncc2ccccc12` showed a tube area decrease of 5.9%.
In the case of `CCOC(=O)C(C)(C)Oc1ccc(Cl)cc1`, the tube area decrease was -5.8%.
`CC(=O)Oc1ccccc1C(=O)O` showed a tube area decrease of 9.2%.
In the case of `NC(=O)c1ncn([C@@H]2O[C@H](CO)[C@@H](O)[C@H]2O)n1`, the tube area decrease was 25.6%.
With `CN(C)c1ccc(C(=C2C=CC(=[N+](C)C)C=C2)c2ccc(N(C)C)cc2)cc1` the tube area decrease was 108% (active).
With `Cn1cnc2c1c(=O)[nH]c(=O)n2C` the tube area decrease was 15.1%.
`COc1ccc(CCN(C)CCCC(C#N)(c2ccc(OC)c(OC)c2)C(C)C)cc1OC` (stereo unspecified) showed a tube area decrease of -13.1%.
With `O=c1oc2c(O)c(O)cc3c(=O)oc4c(O)c(O)cc1c4c23` the tube area decrease was 58% (active).
For `CN(C)CCc1c[nH]c2ccc(CS(=O)(=O)N3CCCC3)cc12`, the tube area decrease was 8.7%.
With `COc1cc([C@H]2Oc3cc([C@H]4Oc5cc(O)cc(O)c5C(=O)[C@@H]4O)ccc3O[C@@H]2CO)ccc1O` the tube area decrease was 4.2%.
For `C/C=C(/C(=C/C)c1ccc(O)cc1)c1ccc(O)cc1`, the tube area decrease was 49.5% (active).
Molecule `O=C(O)c1cn(-c2ccc(F)cc2)c2cc(N3CCNCC3)c(F)cc2c1=O` has a tube area decrease of -4.3%.
For `CN1C(C(=O)Nc2ccccn2)=C(O)c2sccc2S1(=O)=O`, the tube area decrease was 2.6%.
In the case of `COC(=O)Nc1nc2ccc(S(=O)c3ccccc3)cc2[nH]1` (stereo unspecified), the tube area decrease was 110% (active).
`NCC1CCC(C(=O)O)CC1` (stereo unspecified) showed a tube area decrease of 25.3%.
`NC(CO)C(=O)NNCc1ccc(O)c(O)c1O` (stereo unspecified) gave a tube area decrease of -12.6%.
In the case of `Nc1nc(=S)c2[nH]cnc2[nH]1`, the tube area decrease was 104% (active).
For `O=c1c(-c2ccc(O)cc2)coc2cc(O)cc(O)c12`, the tube area decrease was 54.6% (active).
In the case of `CC1(C)NC(=O)N(c2ccc([N+](=O)[O-])c(C(F)(F)F)c2)C1=O`, the tube area decrease was 6.9%.
For `C1CCC(C(CC2CCCCN2)C2CCCCC2)CC1` (stereo unspecified), the tube area decrease was 9.8%.
With `N[C@@H](Cc1ccc(O)c(O)c1)C(=O)O` the tube area decrease was -13.9%.
In the case of `Cc1oncc1C(=O)Nc1ccc(C(F)(F)F)cc1`, the tube area decrease was 32%.
For `NS(=O)(=O)c1cc2c(cc1Cl)NC(C(Cl)Cl)NS2(=O)=O` (stereo unspecified), the tube area decrease was -20.1%.
In the case of `CCCOc1ccc2nc(NC(=O)OC)[nH]c2c1`, the tube area decrease was 107% (active).
In the case of `Cc1cc(C2CCCCC2)n(O)c(=O)c1`, the tube area decrease was 109% (active).
`COC(=O)[C@H](Cc1ccccc1)NC(=O)[C@@H](N)CC(=O)O` (H-Asp-Phe-OMe) showed a tube area decrease of 6.5%.
For `CC1=CC(=O)c2ccccc2C1=O`, the tube area decrease was 26.3%.
For `CCOC(=O)C1=C[C@]2(CC)CCCN3CCc4c(n1c1ccccc41)[C@@H]32`, the tube area decrease was 41% (active).

— PubChem BioAssay
